# Most compounds without a hit are left out; they make up all but 2.5% or so of the library.
# MEKK3 PB1 HTS = modulators of MEKK3-MEK5 PB1 binding, primary screen, biochemical, wildtype MEKK3, multiplex bead flow cytometry, Alexa488-MEK5; 290,000 compounds, 1.4% hits; Mitogen-activated protein kinase kinase kinase 3 (Homo sapiens), Q99759; binding response (% of control), % at 10 µM; bead-based flow cytometry, Alexa488-MEK5 binding to MEKK3; actives lie on both sides; 0 = blocked by unlabeled MEK5, 100 = vehicle;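 active means binding response more than 3 SD above or below the average of its plate-row segment, actives on both sides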;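 further: Alexa488 bead fluorescence after subtracting the streptavidin-only scavenger bead signal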
# GRK2 inh = compounds blocking aptamer binding on GRK2 – biochemical, human GRK2, bead flow cytometry, HTS, primary screen. FAM-aptamer displacement from GRK2. Beta-adrenergic receptor kinase 1 (Homo sapiens), P25098. 330,000 compounds, 0.59% hits. inhibition of aptamer binding, % at 10 µM;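 active means inhibition of aptamer binding above 40%, roughly 3 SD of noise, on plates passing a quality check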;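 further: median bead fluorescence of bound FAM aptamer so fluorescent compounds give negative values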
# Target sequence (P25098 whole entry, looked up): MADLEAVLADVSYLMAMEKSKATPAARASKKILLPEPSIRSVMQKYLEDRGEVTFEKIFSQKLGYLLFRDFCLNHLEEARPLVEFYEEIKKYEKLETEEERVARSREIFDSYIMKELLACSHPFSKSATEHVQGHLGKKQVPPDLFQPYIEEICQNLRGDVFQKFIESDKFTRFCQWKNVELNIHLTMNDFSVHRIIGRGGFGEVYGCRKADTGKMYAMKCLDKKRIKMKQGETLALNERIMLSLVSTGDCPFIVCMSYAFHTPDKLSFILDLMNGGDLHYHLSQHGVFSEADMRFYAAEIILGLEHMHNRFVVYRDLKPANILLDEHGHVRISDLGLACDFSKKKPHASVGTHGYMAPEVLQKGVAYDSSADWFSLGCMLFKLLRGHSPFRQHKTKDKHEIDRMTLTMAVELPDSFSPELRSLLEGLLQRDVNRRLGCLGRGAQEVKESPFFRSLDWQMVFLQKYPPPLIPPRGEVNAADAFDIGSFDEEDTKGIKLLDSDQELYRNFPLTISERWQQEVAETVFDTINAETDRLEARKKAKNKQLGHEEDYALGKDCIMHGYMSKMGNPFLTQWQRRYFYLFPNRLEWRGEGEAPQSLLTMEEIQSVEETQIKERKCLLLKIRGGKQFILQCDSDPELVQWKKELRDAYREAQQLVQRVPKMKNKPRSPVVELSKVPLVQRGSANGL
# MEKK2mut PB1 HTS = MEK5 binding signal on mutant MEKK2 PB1, primary screen, biochemical, multiplex bead flow cytometry, Alexa488-MEK5; 290,000 compounds, 0.35% hits; Alexa488-MEK5 binding to MEKK2 mutant; AID 1530, 2009; percent response, % at 10 µM; in the data active means percent response above about 24%, passing the limit was not always enough
# MEKK2wt PB1 HTS = modulators of MEK5 binding to wildtype MEKK2, primary screen, biochemical, multiplex bead flow cytometry, Alexa488-MEK5. Mitogen-activated protein kinase kinase kinase 2 (Homo sapiens), Q9Y2U5. Alexa488-MEK5 binding to MEKK2 WT; actives lie on both sides. binding response (% of control), % at 10 µM. 290,000 compounds, 1.1% hits; in the data active means binding response below about 67% or above about 130%
# GRK2 inh confirm = GRK2 aptamer-displacing inhibitors, retest, confirmation, biochemical, cherry pick 1, bead flow cytometry | shares compounds with GRK2 inh | AID 504451, 2011 | bead-bound GRK2, FAM-aptamer displacement | aptamer displacement, % at 10 µM | 2,000 compounds, 4% hits;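 active means aptamer displacement above 40%, near three times the noise of non-fluorescent compounds, on plates passing quality checks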;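 further: negative values mostly reflect intrinsic compound fluorescence rather than true enhancement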
# Aptamer quench 1 = quenches fluorescent RNA aptamer, GRK2 hit artifact | shares compounds with GRK2 inh | Fluorescent RNA aptamer beads, quenching, flow cytometry; stronger effect = higher value | fluorescence change (kMESF span), kMESF (concentration not given with the values) | 110 tested, under 10 active;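 active means compounds whose bead fluorescence drops by more than 37 kMESF across the dose range, marking them as dye quenchers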
# FAM quench CP1 = counter-screen for GRK2 aptamer inhibitors: fluorescent aptamer quenchers. fluorescence response (% of DMSO), % at 10 µM. AID 504580. Carboxyfluorescein RNA aptamer on beads, flow cytometry quenching; stronger effect = lower value. 2,000 tested, under 10 active. shares compounds with GRK2 inh;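 active means compounds that quench the bead-bound fluorescent RNA probe, cutting fluorescence to under half of the solvent control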;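 further: counterscreen run without GRK2 so only probe quenching by compound is measured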
# GRK2 CP2 = GRK2 aptamer-displacing inhibitors, hit retest, confirmation, biochemical, cherry pick 2, bead flow cytometry; inhibition of aptamer binding, % at 10 µM; 360 tested, under 10 active; shares compounds with GRK2 inh; bead-bound GRK2, FAM-aptamer displacement;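 active means inhibition of aptamer binding above 40%, about triple the noise seen with nonglowing compounds, on plates passing quality control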;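 further: negative values mostly come from compounds that fluoresce themselves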
# Aptamer quench 2 = fluorescence quenching of FAM-labeled RNA aptamer, dose response, artefact control for GRK2 aptamer inhibitor project, biochemical, flow cytometry, cherry pick 2. shares compounds with GRK2 inh. Streptavidin beads. change in fluorescence (kMESF span), kMESF (no concentration beside the values). 25 tested, under 10 active;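 active means compounds quenching the bead-bound labeled aptamer, with fluorescence dropping by more than 37 kMESF over the dose range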
# FAM quench CP2 = counter-screen for GRK2 binding hits: quenchers of fluorescent RNA aptamer; shares compounds with GRK2 inh; carboxyfluorescein RNA aptamer beads, flow cytometry quenching; stronger effect = lower value; fluorescence response vs DMSO, % at 10 µM; 360 tested, under 10 active; AID 588494;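 active means response vs DMSO under 50%, meaning signal dropped by over half, treated as fluorescence quencher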;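 further: labelled aptamer on streptavidin beads without GRK2 as a quench counter-screen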
# FAM quench DR = quenchers of FAM-labeled RNA aptamer fluorescence, dose response, artefact control for GRK2 aptamer binding project, biochemical, powder set 1, flow cytometry; 35 tested, under 10 active; Bead-bound FAM RNA aptamer fluorescence quenching; stronger effect = lower value; AID 588496, 2011; fluorescence ratio to DMSO, % at 11.1 µM; shares compounds with GRK2 inh;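 active means compounds that dim the fluorescent label, raw bead signal shifting by over 33 units between lowest and highest dose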
# Hits are given with their value; . = inactive; / = no result given.
SMILES,MEKK3 PB1 HTS,GRK2 inh,MEKK2mut PB1 HTS,MEKK2wt PB1 HTS,GRK2 inh confirm,FAM quench CP1,others
O=C(O)c1c2c(nc3ccc(F)cc13)CCC2,.,72,.,.,.,.,
Cn1c(=O)c(NCCO)c2c3c(cccc31)C(=O)c1ccccc1-2,.,.,.,.,/,/,
CCCNC(=O)C(Cc1cccc(C#N)c1)NC(=O)c1ccc(C#N)cc1 (stereo not given),/,82,/,/,.,.,
CN(C)c1nc(C(F)(F)F)cc(=O)[nH]1,.,.,.,.,/,/,
CCOC(=O)C(C)/C(C)=N/NC(N)=S (stereo not given),.,.,.,.,/,/,
CC1CCN(S(=O)(=O)c2cccc(S(=O)(=O)N3CCCC3)c2)CC1,.,.,.,.,/,/,
O=C(CCS(=O)(=O)c1ccc(Br)cc1)NCc1cccs1,/,94,/,/,58,.,Aptamer quench 1=.;Aptamer quench 2=.;FAM quench DR=.
COC(=O)c1cc(-c2cccc([N+](=O)[O-])c2)c2c(=O)n(C)c(=O)n(C)c2n1,.,79.0,.,.,.,.,
Cc1cc(-c2nnc(-c3cccc(Cl)c3)o2)no1,.,.,.,.,/,/,
O=[N+]([O-])c1ccc2nc(SCc3cn4cccnc4n3)[nH]c2c1,.,89.0,.,.,.,.,
O=C(CCS(=O)(=O)c1ccc(Br)cc1)NC1CCCC1,.,80.0,.,.,61.2,.,Aptamer quench 1=.;Aptamer quench 2=.
CN(CC(=O)Nc1cccc(F)c1)C(=O)c1ccc(N2C(=O)c3ccccc3C2=O)cc1,/,.,/,/,.,.,
Cc1ccc(C(=O)N2CCCC(C(=O)c3ccc(Oc4ccccc4)cc3)C2)cn1 (stereo not given),.,.,.,.,/,/,
COc1ccc(NC(=S)NNc2ccc(S(=O)(=O)Nc3ccccc3C(=O)O)cc2[N+](=O)[O-])cc1,.,48.0,.,.,.,.,
Cc1ccc(C)c(N2N=C(C(=O)Nc3cccc(S(=O)(=O)N4CCCCC4)c3)CCC2=O)c1,/,.,/,/,/,/,
Cc1cc(C)cc(C(=O)N2CCN(c3ccccn3)CC2)c1,.,.,.,.,.,.,
COCCCNCCCCOc1ccc(Br)cc1Cl,.,41,.,.,/,/,GRK2 CP2=.;FAM quench CP2=.
Cc1ccc(NC(=O)CN2C(=O)N/C(=C/c3cc(C)n(-c4ccc(C(=O)O)cc4)c3C)C2=O)cc1,.,/,.,.,/,/,
CC(=O)Nc1cccc(NC(=O)C2CC(=O)N(CCc3ccc(F)cc3)C2)c1 (stereo not given),.,.,.,.,/,/,
CCCCC1=CC2=CC(=O)C(C)(OC(=O)CC)C(=O)C2=CN1CCc1ccccn1 (stereo not given),.,.,.,.,/,/,
COc1ccccc1-n1ccnc1SCC(=O)NCc1ccco1,.,.,.,.,/,/,
O=C(COc1ccc(/C=N/NC(=O)c2ccncc2)cc1)Nc1cccc([N+](=O)[O-])c1,.,.,.,.,/,/,
O=C1C2CCCCC2C(=O)N1c1ccc(NC2CCN(Cc3ccccc3)CC2)c([N+](=O)[O-])c1 (stereo not given),.,.,.,.,/,/,
Cc1nc2c(sc(=S)n2Cc2ccco2)c(=O)n1CC(=O)Nc1ccccc1Cl,.,84.0,.,.,.,.,
CCOc1ccc2oc(C(=O)N3CCN(c4ccccc4OCC)CC3)c(C)c2c1,/,.,/,/,/,/,
SMILES,MEKK3 PB1 HTS,GRK2 inh,MEKK2mut PB1 HTS,MEKK2wt PB1 HTS,GRK2 inh confirm,FAM quench CP1,others
CN(CC(=O)Nc1cccc(F)c1)C(=O)C1CCN(S(=O)(=O)c2ccc3c(c2)OCCO3)CC1,/,.,/,/,/,/,
N[C@H]1CONC1=O,.,.,.,.,.,.,
CCC(=O)c1c[nH]c(C(=O)N2CCN(c3ccccc3)CC2)c1,.,.,.,.,/,/,
Nc1nc(=S)c2ncn(C3OC(CO)C(O)C3O)c2[nH]1 (stereo not given),.,87,.,.,.,.,
OCc1nc2ccccc2n1CCCCOc1ccccc1,/,.,/,/,/,/,
COCCn1c(SCC(=O)Nc2cccc(C)c2)nnc1C(C)C,.,41.0,.,.,/,/,GRK2 CP2=.;FAM quench CP2=.
O=C(Nc1cc(C(=O)N2CCOCC2)cc(C(=O)N2CCOCC2)c1)c1cc(F)c(F)cc1Cl,.,.,.,.,.,.,
CCN(Cc1ccccc1)S(=O)(=O)c1cn(C)cn1,.,.,.,.,/,/,
Cc1oc(-c2ccc(Cl)cc2)nc1CN1CCCC(C(=O)NCc2cccnc2)C1 (stereo not given),.,.,.,.,.,.,Aptamer quench 1=.
Cc1ccc2c(c1)N(C(=O)CCC(=O)NCc1ccccn1)CC(C)O2 (stereo not given),.,.,.,.,/,/,
NC(=O)c1ccc(NC(=O)COC(=O)c2cc3c(s2)CCC3)cc1,/,52,/,/,.,.,
COc1ccc(Nc2sc(C(=O)c3ccc(Cl)cc3)c(N)c2C(=O)Nc2ccccc2OC)cc1,.,.,.,.,/,/,
O=C1COc2ccc(C(=O)COC(=O)/C=C/c3ccc(Br)o3)cc2N1,/,57,/,/,.,.,
Cc1ccc(NC(=O)C(=O)NCCc2c[nH]c3ccccc23)c(C)c1,.,.,.,.,/,/,
CN(CCC(=O)Nc1ccc(Cl)cc1)Cc1ccccc1,.,.,.,.,/,/,
COc1ccc(CCN(C(=O)c2snc(C(N)=O)c2N)C(C)C(=O)NC2CCCCC2)cc1OC (stereo not given),.,.,.,.,/,/,
